PubChem BioAssay (NCI)
The panel holds about 79,000 compounds, 15% with a hit somewhere; the sample as a whole holds those more often. No stated cut-off is given here; in the data, active means growth inhibition above about 70%; inactive means the rest.

Tests used:
[1] = NCI Yeast Anticancer Drug Screen. Data for the rad50 strain (AID 155);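 further: 0% = growth of vehicle-only cultures of the same strain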; details: S. cerevisiae rad50 strain growth inhibition; at 50.0 µM; hits give high values
Summary of the method: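 Cells are treated with compound, grown, and their growth is then scored against vehicle-only cultures of the same repair-deficient yeast strain.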

[2] = NCI Yeast Anticancer Drug Screen. Data for the mec2-1 strain (AID 157); details: S. cerevisiae mec2-1 strain, at 50.0 µM, hits give high values
Summary of the method: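 Vehicle-treated cultures served as reference for growth inhibition of compound-exposed mec2-1 yeast.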

[3] = NCI Yeast Anticancer Drug Screen. Data for the sgs1 mgt1 strain (AID 161);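 further: 0% = growth of cultures given vehicle only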; details: S. cerevisiae sgs1 mgt1 strain, at 50.0 µM, hits give high values
Summary of the method: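 Inhibition of yeast growth, normalised to vehicle-treated controls, is reported for a strain bearing genetic alterations in DNA damage repair.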

[4] = NCI Yeast Anticancer Drug Screen. Data for the cln2 rad14 strain (AID 165);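 further: 0% = growth equal to vehicle treated cultures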; details: S. cerevisiae cln2 rad14 strain, at 50.0 µM, hits give high values
Summary of the method: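 Each compound was tested on cln2 rad14 yeast. Inhibition of growth was calculated against vehicle-exposed controls.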

[5] = NCI Yeast Anticancer Drug Screen. Data for the bub3 strain (AID 167); details: S. cerevisiae bub3 mutant strain, at 50.0 µM, hits give high values
Summary of the method: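 Part of a panel of yeast mutants defective in DNA damage repair or cell cycle regulation. Each strain is grown with compound, and inhibition is calculated relative to solvent-treated cultures.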

[6] = NCI Yeast Anticancer Drug Screen. Data for the mlh1 rad18 strain (AID 175); details: S. cerevisiae mlh1 rad18 strain growth inhibition; at 50.0 µM; hits give high values
Summary of the method: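 Vehicle-treated cultures served as the reference for growth inhibition in a yeast strain carrying DNA damage repair alterations exposed to each compound.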

Measured: growth inhibition

COc1nc2ccccc2c(=O)[nH]1
inactive: [1] -6.7% | [2] -5.2% | [3] -6.05% | [4] 0.1% | [5] 2% | [6] 6.5%

Cc1[nH]nc(-c2ccon2)c1N
inactive: [1] -4.45% | [2] -3.3% | [3] -27.4% | [4] -20.5% | [5] 13.2% | [6] -6.6%

CC(C)CC(=O)OC1=C(OC(=O)CC(C)C)C(=O)C(OC(=O)CC(C)C)=C(OC(=O)CC(C)C)C1=O
inactive: [1] 36.9% | [2] 15.3% | [3] 39.3% | [4] 29.6% | [5] 7.9% | [6] 25.3%

OC(c1ccccc1)(C1CCNCC1)C1CC1 (configuration not stated)
inactive: [1] 9.8% | [2] -10.4% | [3] -4% | [4] -20.4% | [5] -16.6% | [6] -6.45%

COC1/C=C\OC2(C)Oc3c(C)c(O)c4c(O)c(c(CN(C)C)c(O)c4c3C2=O)NC(=O)/C(C)=C\C=C/C(C)C(O)C(C)C(O)C(C)C(OC(C)=O)C1C (configuration not stated)
inactive: [1] 50.5% | [2] -3.1% | [3] -16.7% | [4] 28.2% | [5] -29.9% | [6] -6.45%

N=C(N)/N=C(/C=C/c1ccccc1)CC1OC(=O)c2ccccc21 (configuration not stated)
inactive: [1] -6.95% | [2] -10.7% | [3] -22.6% | [4] -2.85% | [5] -28.8% | [6] -24.3%

O=C(/C=C/c1ccc(Cl)c(Cl)c1)c1ccc2ccccc2c1
inactive: [1] 28.2% | [2] 1.95% | [3] -3.7% | [4] -8.6% | [5] 11.2% | [6] 20.2%

CC(=O)Oc1nnc(-c2ccccc2)c(-c2ccccc2)n1
inactive: [1] 24.5% | [2] 16.9% | [3] 17.1% | [4] 13.8% | [5] 7.4% | [6] 17.3%

O=C(O)C(Cl)C(Cl)c1ccc(Cl)cc1 (configuration not stated)
inactive: [1] -2.6% | [2] 7.15% | [3] 6.15% | [4] -57.3% | [5] 11.9% | [6] 6.6%

OC(CI)C1OCOC2COCOC21 (configuration not stated)
inactive: [1] -3.2% | [2] 4.5% | [3] 13.1% | [4] -4% | [5] 16.1% | [6] -3.75%

O=C(O)c1ccccc1C(=O)c1ccc(F)c2ccccc12
inactive: [1] 11% | [2] 26.9% | [3] 18.6% | [4] 21.1% | [5] 3.75% | [6] 10.7%

Cc1ccc(NC(=O)CNc2ccc3c(c2)Cc2ccccc2-3)cc1
inactive: [1] -1.05% | [2] 14.6% | [3] 24.9% | [4] -37.5% | [5] 34.5% | [6] 27.2%

COc1ccccc1CCCO
inactive: [1] -1.8% | [2] 1.2% | [3] 1.55% | [4] 11.2% | [5] 10.1% | [6] -3.1%

c1ccc2[nH]c3[nH]c4[nH]c5ccccc5[nH]c4[nH]c3[nH]c2c1
inactive: [1] -29.2% | [2] -9.2% | [3] -20.6% | [4] -6.2% | [5] -8.5% | [6] -11.8%

CCCCC(O)(CCCC)C(C)(C)C
inactive: [1] 3.7% | [2] 4.05% | [3] 0.6% | [4] -30.9% | [5] -0.2% | [6] 9.3%

C=C1C(=O)OC2C1C(OC(=O)/C(=C/CO)CO)CC1(CO1)C1CC=C(C)C21 (configuration not stated)
inactive: [1] 32.2% | [2] 8.05% | [3] 19.8% | [4] -2.15% | [5] -1.95% | [6] 9.6%

Cc1cc(C)n(C2=NCCN2)n1
inactive: [1] -26.1% | [2] -33.7% | [3] -14.1% | [4] -33.2% | [5] 4.2% | [6] -17.6%

CN1C(=O)n2c(nc3ccccc32)C(N2CCOCC2)(N2CCOCC2)C1=O
inactive: [1] 44% | [2] 56.4% | [3] 62.9% | [4] 29.9% | [5] 31.4% | [6] 45.8%

CCC(O)C(CC)CC (configuration not stated)
inactive: [1] 13.8% | [2] -19.7% | [3] -4.2% | [4] 17% | [5] -10.2% | [6] 14.9%

CO[C@@H]1C[C@H]2[C@@H]3CC[C@H]([C@H](C)COC(C)=O)[C@@]3(C)CC[C@@H]2[C@@]2(C)CC[C@H]3C[C@]312
inactive: [1] -4.65% | [2] 5.8% | [3] 1.55% | [4] -9.65% | [5] -1.6% | [6] 5.4%

Cn1c(=O)c2c(n(C)c1=O)n1c(=O)c3ccccc3nc1n2C
inactive: [1] 12.9% | [2] 2.3% | [3] -15.6% | [4] -7.1% | [5] -7.3% | [6] -6.55%

CCCCN(CCCC)CC(O)c1cc(-c2c(Cl)cccc2Cl)nc2c(Cl)cc(Cl)cc12 (configuration not stated)
inactive: [1] 53.3% | [2] 55.3% | [3] 55% | [4] 13.8% | [5] 20.8% | [6] 64.1%

CCOC(=O)C(C(=O)OCC)C(c1ccccc1)c1ccccc1OC (configuration not stated)
inactive: [1] 6.9% | [2] 12% | [3] 4.15% | [4] 17% | [5] 12.3% | [6] -9.55%

O=C1CCCC/C1=C/c1ccccc1
inactive: [1] 6% | [2] 18.9% | [3] -3.3% | [4] -19.1% | [5] -11.9% | [6] 8.05%

C/C(=C\CNc1ncnc2c1ncn2CCC(=O)OC(C)(C)C)CO
inactive: [1] -12.3% | [2] -8.7% | [3] -49.1% | [4] 13.1% | [5] 5.6% | [6] -17.6%

CCOC(=O)Nc1nc2ccccc2n1CN1CCCCC1
inactive: [1] 18.5% | [2] 11.1% | [3] 23.4% | [4] 16.4% | [5] 0.2% | [6] 27.2%

c1csc(-c2nc3sc(-c4cccs4)nc3s2)c1
inactive: [1] 3.4% | [2] -9.75% | [3] 1.9% | [4] -18.8% | [5] -16.6% | [6] -2.4%

S=C(Nc1cccc2ccccc12)N1CCCCC1
inactive: [1] 51.7% | [2] 39% | [3] 50.7% | [4] 18.1% | [5] 61% | [6] 35.7%

Cc1cc(C)n(-c2nc(C)c(CCO)c(=O)[nH]2)n1
inactive: [1] -6.45% | [2] -14.6% | [3] -6.4% | [4] 15.7% | [5] -41.4% | [6] -9.1%

Cc1c(C(=N)N)oc2ccccc12
inactive: [1] 6.3% | [2] 0.05% | [3] 0.4% | [4] -31.5% | [5] -4.15% | [6] 3.95%

CN(C)CCCNC(=O)NCCCCCCNC(=O)NCCCN(C)C
inactive: [1] 13.1% | [2] -9.85% | [3] 31.7% | [4] 18.4% | [5] 32.4% | [6] 19%

O=C(CN1CCCCC1)NC(=O)c1ccccc1
inactive: [1] -8.8% | [2] -11.6% | [3] -7.8% | [4] -9.15% | [5] 0.65% | [6] -7.5%

Cc1cccc(C)c1NC(=O)C(Cl)(Cl)Sc1ccc(Cl)cc1Cl
inactive: [1] 0.3% | [2] -34.9% | [3] 5.9% | [4] 8.65% | [5] -5.2% | [6] -2.6%

O=C(c1ccccc1)C12CCCC(CC1)C2 (configuration not stated)
inactive: [1] 0.15% | [2] -19.9% | [3] -2.2% | [4] -37.5% | [5] -9.6% | [6] 0.65%

Cc1ccc(S(=O)(=O)Nc2cccc3c(=O)[nH]cnc23)cc1
inactive: [1] 1.6% | [2] -13.8% | [3] 1.2% | [4] -37.2% | [5] 10.3% | [6] 18.8%

CC(=O)Oc1ccc(C(C)C)cc1
inactive: [1] -9.55% | [2] -30.9% | [3] -25.3% | [4] -13.6% | [5] -11.2% | [6] -1.6%

O=C(c1ccccc1O)N1CCCCC1
inactive: [1] 32.1% | [2] 25.2% | [3] 12.5% | [4] 13.9% | [5] 16.6% | [6] 11.3%

CC(C)C(NC(=O)C1CCCN1)P(=O)(O)O (configuration not stated)
inactive: [1] 10.1% | [2] 1.7% | [3] 4.55% | [4] -10.8% | [5] 5% | [6] 5.9%

Cc1cccc(C(=O)O)c1-c1c(C)cccc1C(=O)O
inactive: [1] 13.3% | [2] -5.95% | [3] -6.8% | [4] 3.05% | [5] 0.8% | [6] 12.9%

CCOC(=O)c1c(OC)ccc2ccccc12
inactive: [1] 13.3% | [2] 10.7% | [3] 4% | [4] -29.9% | [5] 21.6% | [6] 0.35%

CO/N=C1\C(C)(C)C(C)(C)C(C)(C)C1(C)SS(=O)(=O)O (configuration not stated)
inactive: [1] 23.6% | [2] 19.1% | [3] 12.6% | [4] 17.6% | [5] 20.8% | [6] 29.9%

Nc1nc(N)nc(-c2ccccc2N)n1
inactive: [1] 2.2% | [2] -7.5% | [3] -14.2% | [4] -45% | [5] -22.8% | [6] 5.6%
